Screening results as filed in PubChem.
TTR transcr act: activators of transthyretin transcription. SH-SY5Y TTR promoter Gaussia luciferase, luminescence; 100% = recombinant luciferase protein wells. activation, % at 16.7 µM. 1.3% of 92,000 active. AID 1117267;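 active = activation above the mean of all tested compounds plus 3 SD, cut at about 9.5% in these data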;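 also: cells exposed to compounds for one day before reading; 0% = median of all test compound wells on the plate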
Starred values were filed as active, the others as inactive. The full list was thinned out, with hits kept by preference.

SMILES	TTR transcr act
C/C(=N/NC(=O)Cc1cccn1C)c1ccccc1	0
COC(=O)[C@@]12CCCN1[C@H](c1ccc(SC3CCCCC3)cc1)[C@H]1C(=O)N(C)C(=O)[C@H]12	-1
CCCCNc1c(-c2cc3ccccc3o2)nc2nc(C)cc(C)n12	0
CC(=O)C1=C(C)NC(C)=C(C(C)=O)C1c1ccccc1	0
O=S1(=O)CCOC[C@H](Cc2ccccc2)N1Cc1cccc(F)c1	0
O=S(=O)(c1ccc(SCCO)nc1)N1CCOCC1	1
CCCn1c(=O)c2c(nc3n2CC(C)CN3Cc2ccccc2)n(C)c1=O (centres undefined)	-2
C[C@H](NC(=O)[C@H]1N2C(=O)c3ccccc3C2SC1(C)C)C(=O)N1CCC[C@H]1C(=O)O (some centres undefined)	58*
COc1cc(C(O)c2nc(-c3ccc(F)cc3OC)cs2)ccc1F (centres undefined)	-2
COc1cc(NC(=O)c2ccc(OC)c([N+](=O)[O-])c2)ccc1NC(=O)c1ccco1	0
COC(=O)c1cccc(NC(=S)Nc2cccc(Cl)c2Cl)c1	1
CN(CCOc1ccc(-c2ccn(S(=O)(=O)c3c(Cl)cccc3Cl)n2)cc1)c1ccccn1	15*
NC(=O)CC(NC(=O)Cc1ccc(Cl)cc1)c1ccc(NC2CCCCCC2)c([N+](=O)[O-])c1 (centres undefined)	-2
C#CCNC(=O)C[C@H]1C[C@@]2(C(=O)OC)C(=C[C@H](C3CCCC3)O[C@@H]2C)N(Cc2cccc3ccccc23)C1=O	-2
NC(=O)C1CCN(C(=O)c2ccccc2SCC(=O)NCC2CCCCC2)CC1	1
CCC(c1nnc(SCC(=O)Nc2nnc(-c3ccccc3)o2)n1Cc1ccccc1)N(C)C (centres undefined)	28*
CC(=O)N(C)c1ccc(N=Nc2c(C)[nH]n(C(N)=S)c2=O)cc1	-1
C[C@]12C(=O)N(c3ccccc3)C(=O)N1[C@H]1c3ccccc3OC[C@@H]1[C@H]2c1ccccc1	11*
O=C(c1ccc(NC(=O)C2(c3ccccc3)CCOCC2)cc1)N1CCOCC1	24*
O=c1[nH]c2cc3ccccc3cc2nc1-c1nnnn1Cc1ccccc1	0
CNC[C@H]1Oc2ccc(NC(=O)Cc3cn(C)c4ccccc34)cc2CC(=O)N([C@@H](C)CO)C[C@H]1C	15*
COc1ccc(-n2c(C)cc(C(=O)COC(=O)Cn3cnc4ccccc43)c2C)cc1	-3
COc1ccccc1C(=O)N1CCc2ccccc21	-2
COc1ccc(C(CNc2nc(-c3cccnc3)nc3ccccc23)N(C)C)cc1 (centres undefined)	1
Cc1ccc(/C=N\NC(=O)c2cncc(Br)c2)o1	2
SMILES	TTR transcr act
CCc1nc2ccc(C(=O)N3CCN(C(=O)c4ccco4)CC3)cn2c1N(C)Cc1nccn1C	-1
CCCCNC(=O)C[C@H]1C[C@@]2(C(=O)OC)C(=C[C@H](C3CCCC3)O[C@@H]2C)N(Cc2cccc3ccccc23)C1=O	0
c1ccc2cc3[nH]c(CNc4nc(N5CCOCC5)nc5c4ncn5-c4ccsc4)nc3cc2c1	8
CC1(c2cc([N+](=O)[O-])cc([N+](=O)[O-])c2)CC(C)(C)N(C(=O)c2ccccc2)c2ccccc21 (centres undefined)	14*
CN1CCN(C2=C(Cl)C(=O)N(CCc3ccccc3)C2=O)CC1	5
CCOC(=O)[C@]12CCCC=C1N(Cc1ccc(OC)cc1)C(=O)[C@@H]2CC(=O)N1CCN(C(=O)C2CC2)CC1	3
O=C(OCC#CCSc1nnc(-c2ccc(F)cc2)o1)c1ccc(F)cc1	-1
c1nc(NCC2CCCC2)c2cc(-c3ccc4c(c3)OCO4)ccc2n1	-1
COc1cccc(C2CC(=O)Nc3n[nH]c(-c4ccccc4)c32)c1OC (centres undefined)	1
COc1ccc2cc(C(C)=O)c(=O)oc2c1	0
COc1ccc(C(=O)N2CCOC2CNC(=O)C(=O)NCc2ccc3c(c2)OCO3)cc1 (centres undefined)	-1
CC(C)(C)n1nc2c(c1NC(=O)Cc1cccc3ccccc13)CS(=O)(=O)C2	9
C[C@H]1CN([C@@H](C)CO)S(=O)(=O)c2ccc(Br)cc2O[C@H]1CN(C)C(=O)CN(C)C	-1
CC(C)(C)c1ccc(C(=O)Nc2cc(Cl)c(F)cc2C(=O)O)cc1	-2
CCCCC(=O)NCCNc1nc2c(c(=O)n(C)c(=O)n2C)n1Cc1ccc(F)cc1	14*
Cc1cccc(N(C(=O)c2csnn2)C(C(=O)NC(C)(C)C)c2cccs2)c1 (centres undefined)	0
CC(C)(C)c1cc(C(=O)Nc2ccc(F)cc2)n(Cc2ccc(F)cc2)n1	-2
Cc1ccc2c(N)c(C#N)sc2n1	27*
COC(=O)C(CC(=O)CNC(=O)c1ccccc1)NC(=O)c1ccccc1 (centres undefined)	1
CCC(=O)C(C#N)(c1ccc(OC)c(OC)c1)C(C)C (centres undefined)	5
COc1ccc(OC)c(NC(=O)CSCC(=O)O)c1	23*
COc1ccc(/C=N/NC(=O)c2cc(C34CC5CC(CC(C5)C3)C4)[nH]n2)cc1OC	5
C/C(=N\NC(=O)Cc1cccn1C)c1ccco1	0
Cc1ccc(NC(=O)C(=O)NNC(=O)c2ccccc2C)cc1Cl	11*
Cn1nnnc1SCC(=O)N1CCCc2ccccc21	2
SMILES	TTR transcr act
O=C(NCCc1c[nH]c2ccccc12)OCc1cn(Cc2ccc(F)c(F)c2)nn1	0
CC12CN(C(=O)c3ccc([N+](=O)[O-])cc3)CC(C)(CN(C(=O)c3ccc([N+](=O)[O-])cc3)C1)C2=O	-1
CCCCCCCCN1C(=O)[C@@H](CC(=O)NCCCC)C[C@@]2(C(=O)OC)C1=C[C@H](COCc1ccccc1)O[C@@H]2C	3
Cc1c(C(=O)N(Cc2ccc(N(C)C)cc2)C2CCS(=O)(=O)C2)oc2ccccc12 (centres undefined)	0
CCOC(=O)N1CCN(C(=O)C[C@H]2C[C@@]3(C(=O)OC)C(=C[C@H](COCc4ccccc4)O[C@@H]3C)N(Cc3ccccc3)C2=O)CC1	1
O=C(COc1ccc(-n2cnnn2)cc1)Nc1ccc(F)c(F)c1F	-1
Cc1c(C2(O)CCCCC2)[nH]c2cc(C(F)(F)F)ccc12	-8
CC(C)CCNC(=O)[C@@H](Cc1ccccc1)NC(=O)CC[C@H]1O[C@@H](n2ccc(=O)[nH]c2=O)[C@H](O)[C@@H]1O	0
COC(=O)[C@@]1(OC(C)=O)CC(OC(C)=O)[C@H](OC(C)=O)[C@H](OC(C)=O)C1Br (some centres undefined)	1
C[C@H]1C2CC(OC(=O)Nc3ccc4c(c3)OCO4)C(C2)[C@H]2CCCCN21 (some centres undefined)	0
CCOCCCNCC(=O)Nc1ccccc1N1CCOCC1	21*
CC(C)(C)S(=O)N1Cc2cc(CO)cc(-c3ccccc3)c2[C@H]1CCO (some centres undefined)	0
O=C(NCCc1c[nH]c2ccccc12)OCc1cn(-c2ccc(F)cc2)nn1	2
CC(C)[C@H](NC(=O)N1c2ccccc2NC(=O)[C@@H]1C(C)C)C(=O)N[C@@H](C(=O)O)c1ccccc1	27*
CCCCCn1c(=O)c(Cc2ccccc2)c(O)c2ccccc21	-2
